Source: PubChem BioAssay
FBW7 activator: human FBW7 E3 ligase activation, primary screen | Q969H0 | AlphaScreen FBW7–phospho-cyclin E peptide binding, activator screen | normalized activity (activation), % at 26.1 µM | 650,000 tested, 0.13% active; in the data active = normalized activity above about 1.9%;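 note: purified mutant Fbw7 with reduced substrate affinity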
MITF inh: blocks human microphthalmia-associated transcription factor; O75030; AlphaScreen MITF homodimerization, bead proximity signal; inhibition, % at 2.6 µM; 650,000 tested, 0.91% active; in the data active = inhibition above about 50%;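 note: 0% = vehicle wells with protein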
Target sequence (O75030 whole entry, looked up): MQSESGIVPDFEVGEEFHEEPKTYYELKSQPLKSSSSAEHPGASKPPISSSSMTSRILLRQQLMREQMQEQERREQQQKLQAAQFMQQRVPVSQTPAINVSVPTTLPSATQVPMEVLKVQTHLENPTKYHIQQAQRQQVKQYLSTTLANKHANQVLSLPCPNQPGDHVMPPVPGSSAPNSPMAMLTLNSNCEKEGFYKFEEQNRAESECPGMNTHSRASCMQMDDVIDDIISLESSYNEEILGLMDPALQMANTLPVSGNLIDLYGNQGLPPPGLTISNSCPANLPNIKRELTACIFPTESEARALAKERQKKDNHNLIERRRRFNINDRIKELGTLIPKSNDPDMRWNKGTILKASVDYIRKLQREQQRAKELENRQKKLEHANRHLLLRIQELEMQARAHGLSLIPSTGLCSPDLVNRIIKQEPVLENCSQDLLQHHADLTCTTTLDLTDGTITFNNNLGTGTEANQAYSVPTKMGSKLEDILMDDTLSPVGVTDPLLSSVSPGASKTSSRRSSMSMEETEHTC
TEAD-YAP block: TEAD-YAP interaction inhibition; 640,000 tested, 1.4% active; AID 1259422; inhibition, % at 9.12 µM; HEK-TIYL cells, TEAD-Gal4/YAP UAS-luciferase luminescence; in the data active = inhibition above about 32%;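 note: 0% = median of test compound wells and 100% = reference inhibitor wells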
GPR151 ag: activates the human receptor GPR151 | AID 1508602 | activation, % at 11.2 µM | Q8TDV0 | PathHunter beta-arrestin GPR151 cells, luminescence | 650,000 tested, 1% active; in the data active = activation above about 4.9%;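 note: 0% = median of compound wells and 100% = cells with positive control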
MITF confirm: human MITF inhibition, confirmation; inhibition, % at 2.6 µM; shares compounds with MITF inh; 4,700 tested, 16% active; AlphaScreen MITF homodimerization, biotin/His-MITF beads; AID 1259372;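 active = inhibition above a cutoff derived from the DMSO control wells, cut at about 28% in these data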;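 note: 0% = MITF dimer wells with DMSO only; inhibitors lower the bead chemiluminescence by keeping MITF from dimerizing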
AS interf DR: optically interferes with AlphaScreen signal in dose response | shares compounds with MITF inh | AlphaScreen optical interference counterscreen, cell-free | IC50, µM | 480 tested, 6% active | AID 1259373; call rule not given here
AlphaScreen intf2: AlphaScreen optical interference, counter-screen; shares compounds with MITF inh; LysRS AlphaScreen counterscreen, signal interference, triplicate; inhibition, % at 2.6 µM; 4,700 tested, 7.6% active; AID 1259376;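 active = inhibition above a cutoff derived from the DMSO control wells, cut at about 30% in these data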
Active calls of the source: *; . = no result given. Only some compounds are listed: those with a hit (about 3.5% of all), similar ones and a draw of the others.

SMILES | FBW7 activator | MITF inh | TEAD-YAP block | GPR151 ag | MITF confirm | AlphaScreen intf2 | others
O=C(Cn1nnc2ccccc2c1=O)NCc1ccccn1 | 0 | -3 | -2 | -1 | . | .
COc1ccccc1CN1CCN(CC2CC3C=CC2C3)CC1 (stereo not given) | 0 | 69* | 9 | 0 | -15 | 6
c1ccc(CN2CCN(C3CCCCCC3)CC2)cc1 | 0 | 70* | 2 | -1 | 7 | 17
Cc1cccc(N2C(N)=C(C#N)C(c3cccc([N+](=O)[O-])c3)C3=C2CC(C)(C)CC3=O)c1 (stereo not given) | 0 | 12 | -14 | 1 | . | .
Cc1cc(Nc2nccc(-c3cc(C#N)cc(N4CCOCC4)c3)n2)ccc1N1CCOCC1 | 0 | -5 | -1 | 0 | . | .
COc1cc(OC)c(OC)cc1CN1CCN(Cc2ccc(OC)c(OC)c2OC)CC1 | 0 | 59* | -1 | 0 | 2 | -2
O=C(/C=C\Nc1ccc2c(c1)OCO2)c1cccc2ccccc12 | 0 | 1 | -49 | 2 | . | .
Cc1[nH]c2ccccc2c1SCCNC(=O)c1ccncc1 | 0 | 62* | -2 | 0 | 4 | -7
C=CCNC(=O)c1cc(CC(C)C)on1 | 0 | -8 | -28 | -1 | . | .
COC(=O)c1sccc1S(=O)(=O)N(CC(=O)Nc1cc(C)ccc1C)c1ccccc1 | 1 | 17 | -1 | 1 | . | .
N#Cc1c(-c2ccc3c(c2)OCO3)nc(N2CCCCC2)[nH]c1=O | 1 | 80* | 2 | -1 | 78* | -7 | AS interf DR=>6.5
C=CCNCCOCCOc1ccc(C)cc1Br | 0 | 60* | -20 | 0 | 9 | 12
Cc1ccc(O)c(NC(=S)NC(=O)/C=C/c2ccco2)c1 | 0 | 62* | 15 | 0 | 30* | 29 | AS interf DR=>6.5
COc1cc(OC)cc(C(=O)NCc2ccc(S(N)(=O)=O)cc2)c1 | 0 | 21 | 6 | -2 | . | .
COc1ccc(/C=C/C(=O)Nc2ccc([N+](=O)[O-])cc2OC)cc1Br | 0 | 6 | 3 | 0 | . | .
Cc1ccnc(NC(c2ccc(O)cc2)c2ccc3cccnc3c2O)c1 (stereo not given) | -1 | 27 | -5 | 0 | . | .
CCOc1ccc(CN2CCN(S(=O)(=O)c3ccc(OC)cc3)CC2)cc1 | 0 | 57* | 8 | -1 | -4 | -1
O=C(C(c1ccccc1)c1ccccc1)N1CCN(Cc2ccncc2)CC1 | 0 | 62* | 4 | -1 | -8 | -10
COc1ccc(C(=O)OCCN(C)Cc2ccccc2)cc1 | 0 | 4 | 7 | 0 | . | .
Cc1ccc(CN2CCNC(=O)C2CC(=O)N2CCCN(Cc3cccs3)CC2)o1 (stereo not given) | 0 | 3 | 9 | -1 | . | .
COc1cc(CN2CCN(Cc3ccc4ccccc4c3)CC2)cc(OC)c1OC | 0 | 60* | 0 | 2 | 14 | 23
CN(CC(=O)Nc1c2c(nc3ccccc13)N(C)CC2)Cc1ccccc1 | 0 | 65* | 22 | 4 | -6 | -7
CC(C)c1ccc(OCCOCCN2CCN(C)CC2)cc1 | 0 | 59* | -3 | -2 | 11 | 31*
O=C(c1ccncc1)N1CCN(Cc2c[nH]c3ccccc23)CC1 | 0 | 56* | -2 | -2 | -14 | 2
O=S(=O)(NCCCCc1ccccc1)c1ccc2oc3ccccc3c2c1 | 0 | 3 | -2 | 0 | . | .
SMILES | FBW7 activator | MITF inh | TEAD-YAP block | GPR151 ag | MITF confirm | AlphaScreen intf2 | others
COc1cc(C)ccc1OCCN1CCNCC1 | 0 | 20 | 4 | 1 | . | .
O=C(CCc1ccccc1)Nc1nnc(-c2cccs2)s1 | 0 | 55* | 0 | 1 | 0 | 12
CC1CCC(N2CCN(CC3CC=CCC3)CC2)CC1 (stereo not given) | 0 | 62* | 2 | -1 | 2 | 0
O=C(c1ccc(Cl)cc1)c1ccc(S(=O)(=O)c2ccc(Cl)cc2)cc1 | 0 | 2 | 2 | 2 | . | .
Cc1sc2nc(C3CCCN(C(=O)Cc4ccc(F)cc4)C3)[nH]c(=O)c2c1C (stereo not given) | 0 | 4 | -6 | 0 | . | .
CC12CCC(C(=O)Nc3ccc(OC(=O)C45CCC(C)(C(=O)O4)C5(C)C)cc3)(OC1=O)C2(C)C (stereo not given) | 0 | -15 | -6 | -1 | . | .
Cc1nc(C)n(-c2ccc(Nc3cc(-n4cc(N(c5cccnc5)c5cccnc5)cn4)ccn3)cc2)n1 | 1 | 51* | -1 | -1 | 52* | 0 | AS interf DR=>6.5
Cc1cc(Cl)cc(C)c1OCCOCCNC(C)C | 1 | 51* | 1 | 0 | -7 | -6
Cc1ccc(C(C)C)cc1OCCn1cncn1 | 0 | 66* | -8 | 1 | 10 | 17
CC1(C)Cc2c(sc3nc(NNC(=O)c4ccccc4)[nH]c(=O)c23)CO1 | 0 | 73* | 7 | 0 | 13 | 9
CS(=O)(=O)N1CCN(c2ccc(-c3ccccn3)nn2)CC1 | -1 | 87* | -25 | -3 | 107* | 101*
CS(=O)(=O)N(CC(=O)Nc1cccc(F)c1)c1ccc2c(c1)OCO2 | 0 | 64* | 0 | 2 | -1 | -3
CCN1C(=O)/C(=C/c2ccc(-c3ccc([N+](=O)[O-])cc3)o2)NC1=S | 0 | 52* | 3 | 0 | -7 | 14
COc1cc(CCC(=O)NNc2c(F)c(F)cc(F)c2F)cc(OC)c1OC | 0 | 2 | 0 | 1 | . | .
c1ccc(CN2CCN(Cc3ccc4c(c3)OCO4)CC2)nc1 | 0 | 63* | 0 | 1 | -7 | -1
Cc1c(Cl)cccc1NC(=O)CC(NCc1ccccn1)C(=O)O (stereo not given) | 0 | 90* | 5 | 0 | 62* | 100*
COc1cccc(/C=N\NC(=O)c2ccc(C)nc2)c1 | 0 | 17 | -10 | -2 | . | .
CCOC(=O)c1oc(-c2ccc(F)cc2)nc1C | 0 | 67* | -6 | 5 | 14 | 17
Cc1ncc(CO)c(/C=N/NC(=S)Nc2ccc(Cl)cc2)c1O | 0 | 64* | 9 | 0 | -15 | 21
O=[N+]([O-])c1cc(C=Nc2ccc(N3CCOCC3)cc2)c(O)c([N+](=O)[O-])c1 | -2 | 75* | 3 | 0 | 83* | -3 | AS interf DR=>6.5
Cc1cc(C)c(NC(=O)c2cc([N+](=O)[O-])ccc2N2CCOCC2)c(C)c1 | 0 | -4 | 2 | 0 | . | .
COc1ccc(/C=N/NC(=O)c2n[nH]c3c2CCCC3)cc1OC | 0 | -3 | 26 | 2 | . | .
N#C/C(=C/c1ccco1)c1cccc(F)c1 | 1 | 68* | 2 | 1 | 30* | 17 | AS interf DR=>6.5
COc1ccc(-c2nc(CCNS(=O)(=O)c3ccc(NC(C)=O)cc3)cs2)cc1 | 0 | -21 | -4 | 3 | . | .
